The values below come from PubChem BioAssay (NCI).

About 83,000 compounds went through this panel and 20% of them were active in at least one assay; those are over-represented in the sample as a whole.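 Assay: single dose, 48 h. Readout: percent growth (0 = no net growth; negative = cell death). Active: <10.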 Active and inactive are the calls of the source.

The subject of the assay is HL-60(TB) leukemia. Kind of assay: NCI-60 one-dose screen, 48 h (100 = growth as untreated, 0 = no growth, -100 = all killed). The note with it: 10 µM unless noted.
Turning to `OCCNc1ccccc1`, the growth is 100% (inactive).

Consider `O=C(/C=C/C12c3ccccc3C(c3ccccc31)C1C(=O)N(c3ccc(Cl)cc3)C(=O)C12)c1ccccn1` (stereo not given), for which the growth was -19.4% (active).

On to `O=C1Nc2ccccc2/C1=C\c1ccccc1O`, for which the growth was 75.2% (inactive).

`Fc1ccc(-c2nc(-c3ccc(-c4nc5ccc(F)cc5[nH]4)cc3)no2)cc1`: the growth was 96.3% (inactive).

`COc1ccc2c(/C=C3/C(=O)NC(=S)NC3C)cc(=O)oc2c1` (stereo not given): the growth is 90.5% (inactive).

`CCOC(=O)C(O)C(O)C(=O)OCC` (stereo not given): the growth is 102% (inactive).

Take `O=C1C(=O)c2ccc(Br)cc2-c2cc(Br)ccc21`: the growth was -14.5% (active).

Take `CNC(=O)NCC1OC(n2cnc3c(NC(=O)Nc4ccccc4)ncnc32)C2OC(=O)CC12` (stereo not given): the growth was 82.7% (inactive).

As to `CC1CCC(C(C)C)C(NN)C1` (stereo not given), the growth is 70.2% (inactive).

Turning to `[2H]c1nc(=Nc2cc(NC(=O)C=C)c(N(C)CCN(C)C)cc2OC)[nH]c(-c2cn(C([2H])([2H])[2H])c3ccccc23)c1[2H]`, the growth was -37.8% (active).

For `COc1ccc(-c2cnc(-c3ccc(Cl)cc3)[nH]2)cc1OC`, the growth is 91.2% (inactive).

Consider `COc1cc(Cn2cc3c(c2)-c2onc(CO)c2CC3)cc(OC)c1OC`, for which the growth is 77.5% (inactive).

Consider `CCN(CC)c1ccc(/C=C2\Oc3ccc(O)c(I)c3C2=O)cc1`, for which the growth was 18.5% (inactive).

As for `O=C(O)CSCC(=O)Nc1cc(C(F)(F)F)ccc1Cl`, the growth was 102% (inactive).

In the case of `Cc1nc2sc(C(=O)Nc3ccccc3)c(N)c2cc1C(=O)c1ccc(C(F)(F)F)cc1`, the growth is 99.3% (inactive).

For the compound `O=C1OCC2=C1C(c1cccc(Cl)c1)c1cc3c(cc1N2CCO)CCC3` (stereo not given), the growth is -26.3% (active).

On to `CN1CCN(CC(=O)N(C)c2ccc(N=C(c3ccccc3)c3c(O)[nH]c4ccc([N+](=O)[O-])cc34)cc2)CC1`, for which the growth is 53.5% (inactive).

For the compound `Cc1cc(Nc2nc(-c3cccnc3)nc3ccccc23)n[nH]1`, the growth is 53.4% (inactive).

Regarding `CCOC(=O)CCN(CCC(=O)OCC)c1ccccc1`, the growth is 104% (inactive).

On to `CC(=O)O[C@H]1[C@H](CC#CC#CC[C@@H]2C[C@]3(C)[C@H]4CC=C5[C@H]6[C@@H](C)[C@H](C)CC[C@]6(C(=O)NCCCCCCCCN)CC[C@@]5(C)[C@]4(C)CC[C@H]3C(C)(C)[C@H]2OC(C)=O)C[C@]2(C)[C@H]3CC=C4[C@H]5[C@@H](C)[C@H](C)CC[C@]5(C(=O)NCCCCCCCCN)CC[C@@]4(C)[C@]3(C)CC[C@H]2C1(C)C`, for which the growth was 104% (inactive).

In the case of `O=C(/C=C/c1ccccc1Br)c1cccc(OCCCCOc2cccc(C(=O)/C=C/c3ccccc3Br)c2)c1`, the growth was 92% (inactive).

Consider `CC1(C)Nc2cccc3c(N=Nc4ccc(N=Nc5ccccc5)c5ccccc45)ccc(c23)N1`, for which the growth is 86.1% (inactive).

Turning to `Oc1ccccc1/C=N/Nc1ccc2ccccc2n1`, the growth is -8.13% (active).

Regarding `COc1ccc(C2=NN(C(C)=O)C(c3c(C)nn(-c4ccccc4)c3N3CCOCC3)C2)cc1` (stereo not given), the growth was 101% (inactive).

In the case of `O=[N+]([O-])c1cc([N+](=O)[O-])c(N2CCCC2)cc1NN=C(c1ccc(O)cc1)c1ccc(O)cc1`, the growth is 122% (inactive).

As for `CC(=O)OC(C)COc1ccc(-c2ccccc2)cc1` (stereo not given), the growth is 104% (inactive).

Turning to `COc1cc2c(c(OC)c1OC)C(=O)/C(=C/c1cc(C)c(O)c(C)c1)S2`, the growth is 13.6% (inactive).

`NC(CCl)=NCC12CC3CC(CC(C3)C1)C2`: the growth is -30.2% (active).

For the compound `COc1cccc(-c2nc3sccn3c2-c2ccnc(NCCCNS(=O)(=O)c3cccc(Cl)c3)c2)c1`, the growth is -9.87% (active).

Turning to `O=c1[nH]c(-c2ccccn2)nc2sc3c(c12)CCCCC3`, the growth was 21.8% (inactive).

For the compound `CCN1/C(=C/C=C/C=C/c2sc3ccccc3[n+]2CC)Sc2ccccc21`, the growth is -58.4% (active).

With `Nc1c(S(=O)(=O)O)cc2c3c(cccc13)C(=O)OC2=O`, the growth was 134% (inactive).

On to `Cn1cc(-c2ccc(F)c(C(F)(F)F)c2)nc1C1CCN(c2ncnc3[nH]ncc23)CC1`, for which the growth is 84.7% (inactive).

On to `N=C(N)SCc1cccc2c(CSC(=N)N)cccc12`, for which the growth was 93.4% (inactive).

In the case of `COc1ccc(/C=C/c2nc(NCCCN(C)C)c3ccccc3n2)cc1`, the growth was 88.3% (inactive).

For `Cc1ccc(Cl)cc1Nc1nc(C(F)(F)F)ccc1C(=O)N/N=C/c1cccnc1`, the growth is 3.36% (active).

On to `O=c1c2ccccc2[nH]n1Cc1ccc2c(c1)OCO2`, for which the growth is 98.4% (inactive).

On to `CNC(=O)c1cc(Oc2ccc(NC(=O)Nc3ccc(Cl)c(C(F)(F)F)c3)c(F)c2)ccn1`, for which the growth was -17.4% (active).

Turning to `CC(C)c1nc(N(C)S(C)(=O)=O)nc(-c2ccc(F)cc2)c1/C=C/[C@@H](O)C[C@@H](O)CC(=O)O`, the growth is 114% (inactive).

In the case of `C=C(C)[C@@H]1CC[C@]2(C(=O)NCCNCCNCCN)CC[C@]3(C)[C@H](CC[C@@H]4[C@@]5(C)CC[C@H](O)C(C)(C)[C@@H]5CC[C@]43C)[C@@H]12`, the growth is -24% [100 µM] (active).
